# Experimental data: PubChem BioAssay (Tox21)
# Results filed as inconclusive are left out. Active and inactive are the calls of the source. The call rests on the fitted dose curve; in most records, active means well fitted curve in the direction sought with a large enough effect in the repeat runs; inconclusive means weak or mixed curves; inactive means no such curve, though single readings can be large; an effect the other way counts as inactive or inconclusive.
# Test: qHTS assay to identify small molecule agonists of the retinoic acid receptor (RAR) signaling pathway (AID 1159553); further: potency means the concentration at half of the fitted maximal effect
# Details: C3RL4 RARE luciferase reporter, agonist, 6 h; series mostly up to 73.3 µM; activation: at the top concentration
# How it was run: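 Compounds dissolved in DMSO were pinned onto C3RL4 cells seeded the previous day, and plates were held 6 hr at 37 C. RARE-driven luciferase output was then read by luminescence.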
# On the % scale 0 is the no-effect control and ±100 the full control effect.
Compound,activation,Potency
CC1(O)CSC(C)(O)CS1 (stereo unspecified),-4.79% (inactive),–
Cc1cc2nc(N)sc2cc1C,–,1.38 µM (active)
COc1ccc(Nc2ccc(OC)cc2)cc1,–,4.94 µM (active)
CCCCCCCOC(=O)CCC,-0.539% (inactive),–
CCCCCCCCCCCCCCCCOP(=O)([O-])OCC[N+](C)(C)C,-2.98% (inactive),–
CCCCCCCCc1ccc(S(=O)(=O)O)cc1,0.956% (inactive),–
C[C@]12CCC(=O)C=C1CC[C@@H]1[C@@H]2CC[C@@]2(C)[C@H]1CC[C@]2(O)C(=O)CO,-4.22% (inactive),–
CC(C)=CCC[C@](C)(O)[C@@H]1CC=C(C)CC1,-4.76% (inactive),–
CCOc1ccccc1N,-0.822% (inactive),–
NC/C=C/C(=O)O,1.79% (inactive),–
CCOC(=O)CS,-9.02% [at 94.8 µM] (inactive),–

# Test: qHTS assay to identify small molecule antagonists of the estrogen related receptor (ERR) signaling pathway (AID 1224819;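 further: luminescence from an ERR-driven luciferase reporter measured with One-Glo reagent; nearly all actives have a fitted effect of over 50% in size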)
# Details: ERR reporter cell line, luciferase inhibition; series mostly up to 46.1 µM; activity change, negative = inhibition: at the top concentration
# How it was run: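 ERR reporter cells were plated at 2,000 cells/well and left 6 h at 37 C/5% CO2 before pin-tool transfer of compounds in DMSO. After 18 h at 37 C, One-Glo was added and luminescence was read 30 min later at room temperature.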
row,Compound,"activity change, negative = inhibition"
1,CN1CCC[C@@H]1Cc1c[nH]c2ccc(CCS(=O)(=O)c3ccccc3)cc12,-0.995% (inactive)
2,C[C@]12CCC(=O)C=C1CC[C@@H]1[C@@H]2CC[C@@]2(C)[C@H]1CC[C@]2(O)C(=O)CO,-22.2% (inactive)
3,NC/C=C/C(=O)O,2.5% (inactive)

# Test: qHTS assay to identify small molecule agonists of the estrogen related receptor (ERR) signaling pathway (AID 1224820)
# Details: ERR reporter cell line, luciferase agonist mode; series mostly up to 46.1 µM; activation: at the top concentration
# How it was run: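 Luminescence readout (One-Glo, 30 min RT) from NTP-supplied ERR cell line exposed to compounds for 18 h at 37 C. Cells seeded 2,000 per well and pre-incubated 6 h before pin-tool compound transfer.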
row,Compound,activation
1,CN1CCC[C@@H]1Cc1c[nH]c2ccc(CCS(=O)(=O)c3ccccc3)cc12,1.13% (inactive)
2,C[C@]12CCC(=O)C=C1CC[C@@H]1[C@@H]2CC[C@@]2(C)[C@H]1CC[C@]2(O)C(=O)CO,-23.9% (inactive)
3,NC/C=C/C(=O)O,5.93% (inactive)

# Test: qHTS assay to identify small molecule antagonists of the estrogen related receptor signaling pathway with the pleiotropic PPARgamma coactivator (PGC) cell viability counter screen (AID 1224822;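 further: viability read after 17.5 h compound exposure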)
# Details: ERR/PGC reporter cell line viability counter screen; series mostly up to 46.1 µM; viability change, negative = cytotoxic: at the top concentration
# How it was run: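 Viable cell signal (CellTiter-Fluor, 30 min, 37 C/5% CO2) was measured in PGC/ERR cells after a 17.5 h compound incubation.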
row,Compound,"viability change, negative = cytotoxic"
1,CN1CCC[C@@H]1Cc1c[nH]c2ccc(CCS(=O)(=O)c3ccccc3)cc12,-12.9% (inactive)
2,CC(=O)Oc1cc(C(C)C)c(OCCN(C)C)cc1C,10.9% (inactive)
3,C[C@]12CCC(=O)C=C1CC[C@@H]1[C@@H]2CC[C@@]2(C)[C@H]1CC[C@]2(O)C(=O)CO,0.0847% (inactive)
4,NC/C=C/C(=O)O,19% (inactive)

# Test: qHTS assay to identify small molecule antagonists of the estrogen related receptor (ERR) signaling pathway from Tox21 library - cell viability counter screen (AID 1224834); further: nearly all actives have a fitted effect of over 30% in size; further: potency means the concentration at half of the fitted maximal effect
# Details: ERR reporter cells viability, CellTiter-Fluor, 17.5 h; series mostly up to 92.4 µM; viability change, negative = cytotoxic: at the top concentration
# How it was run: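 In this quantitative HTS format, ERR cells receive compounds in DMSO and are incubated for 17.5 h at 37 C. Live-cell protease activity is then detected with CellTiter-Fluor.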
Compound,"viability change, negative = cytotoxic",Potency
C[C@@H](N)C(=O)O,10.3% [at 42.5 µM] (inactive),–
CCc1cc(Cl)c(OC)c(C(=O)NC[C@@H]2CCCN2CC)c1O,0.47% [at 42.5 µM] (inactive),–
CC1(O)CSC(C)(O)CS1 (stereo unspecified),4.42% (inactive),–
Cc1cc2nc(N)sc2cc1C,1.41% (inactive),–
Cc1c(-c2ccccc2)oc2c(C(=O)OCCN3CCCCC3)cccc2c1=O,-5.74% [at 42.5 µM] (inactive),–
CCCCCCCCCCCCCCCCOP(=O)([O-])OCC[N+](C)(C)C,-4.41% [at 42.5 µM] (inactive),–
CC(C)c1ccccc1,3.95% (inactive),–
Cc1nc(-c2ccccn2)ncc1C(=O)Nn1cc(C)c2cc(F)ccc21,-11.1% (inactive),–
CN1CCN(C2=Nc3cc(F)ccc3Cc3ccccc32)CC1,-3.08% [at 42.5 µM] (inactive),–
Cc1cccc(C)c1NC(=O)CN1CCCCCC1,0.129% [at 42.5 µM] (inactive),–
CC(C)C[C@H](NC(=O)OCC1c2ccccc2-c2ccccc21)C(=O)O,2% (inactive),–
CCCCNc1ccc(C(=O)OCCN(CC)CC)cc1,-14.4% [at 42.5 µM] (inactive),–
CCCCCCCCCC#N,-4.85% (inactive),–
CN1CCC[C@@H]1Cc1c[nH]c2ccc(CCS(=O)(=O)c3ccccc3)cc12,-3.54% [at 42.5 µM] (inactive),–
Cc1ccc(C(C)C)cc1O,-3.85% (inactive),–
CC(=O)Oc1cc(C(C)C)c(OCCN(C)C)cc1C,-0.0071% [at 42.5 µM] (inactive),–
C[C@]12CCC(=O)C=C1CC[C@@H]1[C@@H]2CC[C@@]2(C)[C@H]1CC[C@]2(O)C(=O)CO,5.66% [at 42.5 µM] (inactive),–
CC(C)=CCC[C@](C)(O)[C@@H]1CC=C(C)CC1,1.29% (inactive),–
OCc1c2ccccc2cc2ccccc12,-6.88% (inactive),–
COC(=O)c1ccc2cc(C(=O)OC)ccc2c1,-1.01% [at 19 µM] (inactive),–
CC1=C2[C@H](/C=C(\C)C(=O)O)CC[C@@H](C)[C@H]2CC1,-3.85% (inactive),–
O=c1[nH]cnc2c1ncn2[C@@H]1O[C@H](CO)[C@@H](O)[C@H]1O,1.51% [at 42.5 µM] (inactive),–
Nc1ccc(Oc2ccc(N)c(N)c2)cc1,–,27.3 µM (active)
NC/C=C/C(=O)O,0.0063% [at 42.5 µM] (inactive),–
CCOC(=O)CS,-4.14% (inactive),–
